Bioassay records as filed in PubChem.
MCF10A rereplic: A quantitative high throughput screen for small molecules that induce DNA re-replication in MCF 10a normal breast cells; MCF 10A DNA re-replication, Hoechst nuclear intensity, 48 h; Potency, µM (highest dose often 46.1 µM), for the others: at the top dose activity, positive = re-replication, usual class: activators; 350,000 tested, 2.9% active; further: % of control where 0% means no effect; nearly all actives have a fitted effect of over 50% in size
VP16 counter: VP16 counterscreen qHTS for inhibitors of ROR gamma transcriptional activity | Drosophila S2 Gal4-VP16 UAS-luciferase, luminescence, 20 h | Potency, µM (series often up to 53.6 µM), for inactives: at the top dose activity, negative = inhibition, most hits filed as inhibitors | 310,000 tested, 3.5% active | AID 2546, 2010;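 further: Gal4-VP16 expression switched on by copper sulfate through the metallothionein promoter; on the % scale 0 is the no-effect control and ±100 the full control effect; nearly all actives have a fitted effect of over 50% in size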
SW480 rereplic: A quantitative high throughput screen for small molecules that induce DNA re-replication in SW480 colon adenocarcinoma cells | SW480 DNA re-replication, Hoechst DNA content imaging, 48 h | Potency, µM (doses to about 46.1 µM), inactives show at the highest dose re-replication activation, hits mostly activators | 340,000 tested, 1.8% active; further: % of control where 0% means no effect; nearly all actives have a fitted effect of over 55% in size
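Quantitative HTS format with DMSO vehicle controls; 48 hr drug incubation at 37 C, then 40 min Hoechst staining and scanning imager measurement at 405 nm excitation.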
KB-V1 MDR tox: qHTS assay for MDR1-selective chemotherapeutics: Primary screen using the drug-selected MDR subline cells KB-V1; KB-V1 MDR cells viability, CellTiter-Glo, 72 h; Potency, µM (series often up to 46.1 µM), most hits filed as cytotoxic; 400,000 tested, 3.4% active; further: on the % scale 0 is the no-effect control and ±100 the full control effect; nearly all actives have a fitted effect of over 60% in size
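KB-V1 MDR subline cells in DMEM (phenol-red free, 10% FBS) exposed to compounds in qHTS concentration series for 72 h at 37 degrees C. Viability read by CellTiter-Glo luminescence; concentration-effect curves fitted after normalization and correction.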
KB-3-1 tox: qHTS assay for MDR1-selective chemotherapeutics: Primary screen using the parental adenocarcinoma cell KB-3-1; KB-3-1 viability, CellTiter-Glo ATP luminescence, 72 h; Potency, µM (titrated, usually from 46.1 µM), usual class: cytotoxic; 400,000 tested, 1.4% active; AID 1347075, 2019; further: on the % scale 0 is the no-effect control and ±100 the full control effect; nearly all actives have a fitted effect of over 60% in size
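Here the drug-naive KB-3-1 line serves as comparator for MDR sub-line selectivity; cells received compound titrations, 72 h at 37 °C, then CellTiter-Glo readout.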
RORgamma inh: qHTS for inhibitors of ROR gamma transcriptional activity. Nuclear receptor ROR-gamma (Mus musculus), P51450. Drosophila S2 Gal4-RORgamma UAS-luciferase reporter, 20 h. Potency, µM (doses to about 53.6 µM), for inactives: at the highest dose activity change, negative = inhibition, actives largely listed as inhibitors. 310,000 tested, 5.4% active. AID 2551, 2010; further: on the % scale 0 is the no-effect control and ±100 the full control effect; nearly all actives have a fitted effect of over 60% in size
Target sequence (P51450 whole entry, looked up, the tested form may be a part): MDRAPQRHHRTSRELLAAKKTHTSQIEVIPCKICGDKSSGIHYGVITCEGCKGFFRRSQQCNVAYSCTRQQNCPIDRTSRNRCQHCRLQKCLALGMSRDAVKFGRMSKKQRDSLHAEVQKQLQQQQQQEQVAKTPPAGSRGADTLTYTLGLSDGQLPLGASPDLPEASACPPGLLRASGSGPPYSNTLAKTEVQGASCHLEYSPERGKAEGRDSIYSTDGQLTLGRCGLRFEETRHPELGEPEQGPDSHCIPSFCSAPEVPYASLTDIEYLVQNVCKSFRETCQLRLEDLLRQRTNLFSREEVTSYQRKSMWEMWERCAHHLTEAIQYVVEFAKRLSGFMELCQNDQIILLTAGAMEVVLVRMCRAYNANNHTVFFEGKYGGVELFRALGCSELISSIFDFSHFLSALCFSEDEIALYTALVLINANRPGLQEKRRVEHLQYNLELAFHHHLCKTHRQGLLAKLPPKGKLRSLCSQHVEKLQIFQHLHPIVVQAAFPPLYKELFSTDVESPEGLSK
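Luminescence from a UAS-regulated Photinus luciferase reporter in stably transfected Drosophila Schneider cells is measured; decreased signal marks ROR gamma inhibition. Fusion expression is induced by 700 uM copper sulfate for 20 hr.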
Numbers without * were called inactive; i = inactive; ? = inconclusive; . = no result shown; [ ] = another dose, or the depositor's remark. Shown are actives, neighbours in structure and some others; about 10% of the full set was active somewhere. The call rests on the fitted dose curve; in most records, active means well fitted curve in the direction sought with a large enough effect; inconclusive means small, poorly fitted or top-dose-only effect, or another doubt; inactive means no such curve, though single readings can be large; an effect the other way counts as inactive or inconclusive. Potency means the concentration at half of the fitted maximal effect.

SMILES | MCF10A rereplic | VP16 counter | SW480 rereplic | KB-V1 MDR tox | KB-3-1 tox | RORgamma inh
Cn1c(N)c(C(C[N+](=O)[O-])c2c(F)cccc2Cl)c(=O)n(C)c1=O (centres undefined) | ? | ? | 16µM* | i | ? | ?
CC(C)(C)NS(=O)(=O)c1ccc(CCC(=O)Nc2ccc3c(c2)OCCO3)cc1 | -8% | -1% | -5% | 16µM* | i | 36%
COCCCNC(=S)NC1CC2CCCC(C1)N2Cc1cccs1 (centres undefined) | ? | -2% | 2% | ? | i | 10µM*
CCCn1nnnc1NC(=O)CSc1ccc(Cl)cc1 | -1% | 2.2µM* | -3% | i | i | 0.89µM*
CCN(CC)S(=O)(=O)c1cccc(C(=O)NCC2CCCO2)c1 (centres undefined) | 23µM* | -2% | ? | i | i | 5%
CC(C)NC[C@@H](O)COc1ccccc1-n1cccc1 | . | 15% | . | . | . | 15%
CC(=O)OC[C@@]1(O)C[C@@]23CC[C@@H]4c5ccoc5CC[C@@]4(C)[C@@H]2CCC1C3 | . | 2% | . | . | . | ?
Cc1c(N2C(=O)/C(=C3/C(=O)N(C)c4ccccc43)SC2=S)c(=O)n(-c2ccccc2)n1C | -3% | 9% | 0% | i | i | 7.9µM*
Cc1c(-c2ccccc2)n(-c2ccc(Cl)cc2)c2nc3c(c(=O)n(C)c(=O)n3C)n12 | . | . | . | i | i | .
O=C(Nc1ccccc1C(=O)NCc1ccc(Cl)cc1)c1ccco1 | 19% | -2% | ? | 8.2µM* | i | 15%
COc1cccc(CNC(=O)CN2C(=O)N(c3cc(C)ccc3C)S(=O)(=O)c3ccccc32)c1OC | . | . | . | i | i | .
O=C(Nc1nccs1)c1ccc2ccccc2n1 | -4% | ? | -2% | ? | i | 7.1µM*
COc1cc(NC(=O)NC(C)c2c(-n3cccc3)sc3c2CCN(C)C3)cc(OC)c1 (centres undefined) | . | . | . | i | i | .
COc1ccc(C2=CC3=C(Br)C(=O)C(C)(OC(=O)c4cnc5ccccc5n4)C(=O)C3=CO2)cc1 (centres undefined) | . | 13% | . | . | . | 19%
COc1cccc(-n2c(=O)c3c(C)c(C)sc3n(CC(=O)Nc3ccccc3OC)c2=O)c1 | . | . | . | i | i | .
CCOc1ccc2[nH]c(=O)c(CN(Cc3ccccc3OC)C(=O)c3ccccc3)cc2c1 | 21µM* | -6% | ? | 4.6µM* | 5.2µM* | -13%
CCNC(=S)N/N=C(\C)c1cccc(C(F)(F)F)c1 | -3% | 4.5µM* | -3% | ? | i | 1.3µM*
COCOc1ccc(OC)cc1C(=O)/C=C/c1ccc(OC)c(Br)c1 | . | -4% | . | . | . | -14%
NC(c1csc(Nc2ccc(C(=O)c3ccccc3)cc2)n1)c1ccccc1Cl (centres undefined) | . | . | . | 21µM* | ? | .
CS(=O)(=O)c1ccc(C(=O)Nc2cc(S(C)(=O)=O)ccc2Cl)cc1 | 3% | -2% | 0% | i | i | -17%
Cn1c(=O)c2c(nc(NCCCN3CCOCC3)n2Cc2cccc(Cl)c2)n(C)c1=O | 3% | 16% | -3% | i | i | -8%
O=c1cnc2cnc(Oc3ccccc3)nc2n1CCc1ccccc1 | . | -9% | . | . | . | 13%
CCOC(=O)C1CCCN(C(=O)c2ccccc2SCCOC)C1 (centres undefined) | 21µM* | -19% | ? | i | i | -1%
COC(=O)c1ccccc1NC(=O)C1CC(=O)N(c2ccc(C)c(C)c2)C1 (centres undefined) | ? | -4% | 87% | 21µM* | i | -2%
COc1cccc(OC)c1OCCCOc1cccc2cccnc12 | 7% | ? | -18% | i | i | ?
SMILES | MCF10A rereplic | VP16 counter | SW480 rereplic | KB-V1 MDR tox | KB-3-1 tox | RORgamma inh
CCOC(=O)c1[nH]c(C)c(CCC(=O)N2CCN(c3cccc(C)c3C)CC2)c1C | . | . | . | i | ? | .
Cc1cccc2cc(CN(Cc3nnnn3Cc3ccco3)C3CCCC3)c3nnnn3c12 | ? | 3%[0.365 µM] | 6% | 12µM* | i | -28%
Cc1cc(C)n(CC(=O)N/N=C/c2cc([N+](=O)[O-])ccc2O)n1 | 13% | 2.8µM* | ? | ? | ? | 2.8µM*
Cc1cc2ncn(/N=C/c3ccc([N+](=O)[O-])o3)c2cc1C | 21µM* | ? | 21µM* | ? | i | -19%
COc1ccc2cc(C3(C)NC(=O)N(CC(=O)NCCC4=CCCCC4)C3=O)ccc2c1 (centres undefined) | 10% | -4% | 10% | 16µM* | i | 18%
CC(C)c1ccc(C(=O)NC(=S)NCc2cccnc2)cc1 | ? | ? | -6% | 2.9µM* | ? | 2.8µM*
Cc1cc(C)c(C#N)c(SCC(=O)Nc2ccccc2C)n1 | 27% | 7% | -1% | i | i | -18%
c1ccc(Nc2scc(-c3ccccc3)[n+]2Cc2ccco2)cc1 | 5% | ? | -6% | ? | ? | -39%
Cc1cc(OCC(=O)Nc2ccc3oc(-c4ccncc4)nc3c2)ccc1Cl | 0% | 17% | -17% | i | i | -1%
O=C(CN1C(=O)COc2ccc(Cl)cc21)Nc1ccc(F)cc1 | . | . | . | i | i | .
Cc1occc1C(=O)N1CCCC(N2CCN(c3cccc(C(F)(F)F)c3)CC2)C1 (centres undefined) | ? | -9% | -38% | ? | i | 8%
COc1ccc(-c2noc(-c3ccccc3C(=O)NCc3ccco3)n2)cc1 | 4% | 2% | 3% | ? | i | 43%
O=C(O)CSc1nc(-c2ccc(Cl)cc2)nc2c1oc1ccccc12 | 23µM* | -3% | 165% | i | i | 27%
COC(=O)[C@H](Cc1ccccc1)NC(=O)O[C@@H]1C(=O)c2cc(OC)ccc2O[C@H]1c1cccc(OC)c1 | . | -24% | . | . | . | 22%
COc1ccc(CN2CCCC(N3CCN(c4cccc(Cl)c4)CC3)C2)cc1OC (centres undefined) | -1% | -9% | -5% | i | i | -12%
Oc1cc2ccccc2cc1-c1n[nH]c(=S)o1 | 9% | -1% | 1% | i | i | -35%
